# PubChem BioAssay (NCI)
# This is part of a sample that, as a whole, favours compounds with a hit. Of some 83,000 tested, about 20% had one in any assay.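 Single-dose data. Exposure time 48 hours. Values below 10 considered active.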 Active and inactive are the calls of the source.
# Legend:
# Test in all cases: NCI-60 one-dose screen, 48 h (100 = growth as untreated, 0 = no growth, -100 = all killed)
# Conditions in all cases: 10 µM unless noted
# [1] = tested on: NCI-H23 lung
# [2] = tested on: NCI-H322M lung
# [3] = tested on: HOP-62 NSCLC
# [4] = tested on: NCI-H460 lung
# [5] = tested on: HOP-92 NSCLC
# [6] = tested on: NCI-H522 lung
# [7] = tested on: A549/ATCC NSCLC
# [8] = tested on: 786-0 renal
# [9] = tested on: COLO 205 colon
Compound,growth [1],growth [2],growth [3],growth [4],growth [5],growth [6],growth [7],growth [8],growth [9]
C=CN(C(=O)N1CCN(c2cc3c(cc2F)c(=O)c(C(=O)O)cn3C2CC2)CC1)c1nc(-c2ccc(C)cc2)cs1,13.4% (inactive),20.8% (inactive),17.9% (inactive),9.77% (active),-10.4% (active),5.65% (active),15.7% (inactive),22.8% (inactive),16.7% (inactive)
COc1ccc(C(c2cc(OC)c(OC)c(OC)c2)n2cncn2)cc1O (centres undefined),39.9% (inactive),51.5% (inactive),32.2% (inactive),9.82% (active),43.9% (inactive),12.8% (inactive),18.6% (inactive),28.1% (inactive),-1.65% (active)
Fc1ccc(/C=C/c2cc(/C=C/c3ccc(F)cc3)n(-c3cc(F)cc(F)c3)n2)cc1,98.3% (inactive),86.5% (inactive),96% (inactive),107% (inactive),83% (inactive),61.7% (inactive),90.8% (inactive),77.4% (inactive),119% (inactive)
CNC1=C([N+](=O)[O-])C(c2ccc(OC)cc2)C(C#N)=C(c2ccc[nH]2)O1 (centres undefined),98.5% (inactive),101% (inactive),99% (inactive),100% (inactive),96.2% (inactive),92.3% (inactive),106% (inactive),106% (inactive),107% (inactive)
CCN1C(=O)N(CC)C2C1NC(=S)N2/N=C/C=C/c1cccs1 (centres undefined),42.6% (inactive),50.9% (inactive),51.1% (inactive),7.03% (active),88.8% (inactive),-5.25% (active),24.9% (inactive),43.1% (inactive),18.3% (inactive)
C=C(C)[C@@H]1CC[C@]2(COC(=O)c3cccnc3)CC[C@]3(C)[C@H](CC[C@@H]4[C@@]5(C)CCCN(C(=O)c6cccnc6)C(C)(C)[C@@H]5CC[C@]43C)[C@@H]12,42.6% (inactive),65.6% (inactive),61% (inactive),17.7% (inactive),32.9% (inactive),34.3% (inactive),29.3% (inactive),45.1% (inactive),27.9% (inactive)
COc1cc(OCc2cccc(-c3ccccc3)c2C)cc(OC)c1CN1CCCCC1C(=O)NCCOCCOCCN (centres undefined),86.8% (inactive),89.6% (inactive),89.8% (inactive),41.8% (inactive),46.4% (inactive),93.3% (inactive),70.6% (inactive),90.8% (inactive),20% (inactive)
Nc1ccc(Cl)c2c(=O)c3ccccc3[nH]c12,71.3% (inactive),99.8% (inactive),105% (inactive),91.2% (inactive),99.4% (inactive),69.8% (inactive),80% (inactive),77.4% (inactive),90.7% (inactive)
C=C(C)[C@@H]1CC[C@]2(C(=O)NC(C)=O)CC[C@]3(C)[C@H](CC[C@@H]4[C@@]5(C)CCCNC(C)(C)[C@@H]5CC[C@]43C)[C@@H]12,59.7% (inactive),63.3% (inactive),56.4% (inactive),-84.2% (active),56.4% (inactive),-46.7% (active),26.8% (inactive),59.4% (inactive),-59% (active)
CN1CCN(CC(=O)N(C)c2ccc(N=C(c3ccccc3)c3c(O)[nH]c4ccc([N+](=O)[O-])cc34)cc2)CC1,80.4% (inactive),82.4% (inactive),85.1% (inactive),54.5% (inactive),87.9% (inactive),86.8% (inactive),46.7% (inactive),44.3% (inactive),28.6% (inactive)
NCCCCCNc1noc(Cc2c[nH]c3cc(Br)ccc23)n1,30.9% (inactive),33.4% (inactive),21.6% (inactive),12.8% (inactive),19.7% (inactive),-38.3% (active),24.6% (inactive),43.2% (inactive),-0.719% (active)
C=C(c1ccc(C(=O)O)c(F)c1)c1cc2c(cc1C)C(C)(C)C=CC2(C)C,76.2% (inactive),90.7% (inactive),70% (inactive),82.1% (inactive),62.4% (inactive),61.5% (inactive),38.1% (inactive),89.2% (inactive),107% (inactive)
Cc1cccc(CN(Nc2ccccc2)c2ccccc2)n1,104% (inactive),96.7% (inactive),99.8% (inactive),101% (inactive),65% (inactive),103% (inactive),93.1% (inactive),107% (inactive),111% (inactive)
CN(C)c1ccc(Cc2cc(-c3ccccc3)nn(C/C(=N/O)c3ccccc3)c2=O)cc1,57.4% (inactive),80.4% (inactive),75.1% (inactive),42.6% (inactive),55.9% (inactive),41.2% (inactive),30.2% (inactive),75.4% (inactive),58.4% (inactive)
Cc1ccc(OCCOCCOCCOCCOc2ccc(C)n(O)c2=S)c(=S)n1O,18.5% (inactive),23.6% (inactive),-0.489% (active),1.54% (active),36.8% (inactive),17.9% (inactive),12.5% (inactive),-5.93% (active),5.35% (active)
N/C(=N\c1nc2ccccc2s1)NC(=O)Nc1ccccc1,54.7% (inactive),74.3% (inactive),30% (inactive),14.4% (inactive),53.2% (inactive),-13.2% (active),–,52.3% (inactive),28.3% (inactive)
COc1ccccc1-c1nc2ccc3[nH]ncc3c2c2c1CCCC2,69% (inactive),82.8% (inactive),61.2% (inactive),82.5% (inactive),70.5% (inactive),55% (inactive),65.2% (inactive),67.7% (inactive),74.7% (inactive)
O=C1c2c(c3c4cc(F)ccc4oc3c3[nH]c4ccccc4c23)C(=O)N1O,23.4% (inactive),57.7% (inactive),24.2% (inactive),5.01% (active),48.8% (inactive),30.5% (inactive),54.2% (inactive),47.6% (inactive),57.7% (inactive)
O=C(OCC(O)C(=O)NC12CC3CC(CC(C3)C1)C2)c1cccc(Br)c1 (centres undefined),103% (inactive),102% (inactive),96.9% (inactive),108% (inactive),90.1% (inactive),91.9% (inactive),91.9% (inactive),102% (inactive),105% (inactive)

Compound,growth [1],growth [2],growth [3],growth [4],growth [5],growth [6],growth [7],growth [8],growth [9]
CN(C)c1ccc(/C=N/NC(=O)CSc2nc3sc4c(c3c(=O)n2-c2ccccc2)CCCCC4)cc1,29.7% (inactive),44.9% (inactive),21.5% (inactive),1.49% (active),50.3% (inactive),21.2% (inactive),6.63% (active),45% (inactive),33.8% (inactive)
COc1cccc(-c2cc(-c3ccc(Nc4nc(Nc5ccc(Cl)cc5)nc(Nc5ccc(Cl)cc5)n4)cc3)nc(N)c2C#N)c1,37.9% (inactive),99.9% (inactive),95% (inactive),69% (inactive),-85.7% (active),87.4% (inactive),–,59.2% (inactive),-30.4% (active)
CC(=O)OCCOc1cc(Cl)c(Cl)cc1Cl,97.4% (inactive),112% (inactive),103% (inactive),109% (inactive),82.3% (inactive),86.6% (inactive),90.8% (inactive),100% (inactive),121% (inactive)
COc1ccc(C(=O)/C=C/c2ccc(Cl)cc2)cc1S(N)(=O)=O,87.8% (inactive),29.1% (inactive),53.6% (inactive),65.8% (inactive),-26.6% (active),56.9% (inactive),54.5% (inactive),-30.7% (active),60.6% (inactive)
CCOC(=O)c1ccc2c(c1)[n+](=O)c(C(C)=O)c(C(F)(F)F)n2[O-],-16.9% (active),94.4% (inactive),25.5% (inactive),-50.7% (active),-29.9% (active),-83.8% (active),–,11.4% (inactive),-78.3% (active)
O=C(Nc1ccccc1CNc1nc(Nc2ccc(OCCN3CCCC3)cc2)ncc1Cl)NC1CCCCC1,87.2% (inactive),109% (inactive),83.3% (inactive),89.8% (inactive),65.5% (inactive),113% (inactive),85.4% (inactive),-25.2% (active),89.3% (inactive)
C/C(=C(\c1ccc(OCCCN(C)C)cc1)c1ccc(OC(=O)Cc2ccccc2)cc1)c1ccc(Cl)cc1,84.6% (inactive),86.8% (inactive),78.9% (inactive),40.8% (inactive),51.8% (inactive),67.2% (inactive),63.3% (inactive),68.3% (inactive),50.6% (inactive)
CCOC(=O)C#Cc1c(CC(=O)OCC)nnn1[C@H]1O[C@@H](CO)[C@@H]2OC(C)(C)O[C@@H]21,95.3% (inactive),93.9% (inactive),101% (inactive),104% (inactive),75.1% (inactive),-57.6% (active),75.9% (inactive),83.9% (inactive),-40.3% (active)
CCCC1Cc2cc(-n3nc(C)c4c3CC(C)(C)CC4=O)cc(NC3CCC(O)CC3)c2C(=O)N1 (centres undefined),34.5% (inactive),50.5% (inactive),40.1% (inactive),18% (inactive),-0.467% (active),39.1% (inactive),31.6% (inactive),49.9% (inactive),14% (inactive)
COC1=C(OC)C(=O)C(CCCCCCCCCCO)=C(C)C1=O,35.2% (inactive),112% (inactive),86.4% (inactive),98.8% (inactive),76.6% (inactive),63.7% (inactive),96% (inactive),83.3% (inactive),102% (inactive)
CCN(CC)CCCC(Nc1c2ccc(Cl)cc2nc2ccc(OC)cc12)c1ccncc1 (centres undefined),80.7% (inactive),65.4% (inactive),83.4% (inactive),66% (inactive),65.7% (inactive),83.3% (inactive),74.4% (inactive),62.7% (inactive),69.8% (inactive)
Cc1ccc(NC(=O)c2ccc(Nc3ncnc4c3cnn4-c3cccc(F)c3)cc2)cc1,99.6% (inactive),103% (inactive),94.7% (inactive),102% (inactive),102% (inactive),96% (inactive),–,95.8% (inactive),109% (inactive)
CCNCCNc1c(C)c(-c2ccc(C(F)(F)F)cc2)c(C#N)c2nc3ccccc3n12,90% (inactive),84.3% (inactive),90.9% (inactive),94.1% (inactive),47.1% (inactive),76.8% (inactive),88.7% (inactive),77% (inactive),88.2% (inactive)
Cc1c(N2CCCCC2)[nH]c2ccccc12,108% (inactive),104% (inactive),119% (inactive),101% (inactive),46.8% (inactive),90.2% (inactive),89% (inactive),103% (inactive),124% (inactive)
C(CCCSC1=NCCN1)CCSC1=NCCN1,94.8% (inactive),113% (inactive),93.1% (inactive),110% (inactive),41.4% (inactive),103% (inactive),104% (inactive),97% (inactive),121% (inactive)
CCOC(=O)C1=C(C)N(C)C(=O)N(C)C1c1ccccc1 (centres undefined),96.7% (inactive),98.6% (inactive),81.7% (inactive),101% (inactive),78.5% (inactive),86.9% (inactive),104% (inactive),100% (inactive),98.5% (inactive)
COc1nc2ccccc2cc1/C=C1/C=C(c2ccccc2)NC1=O,56.3% (inactive),81.3% (inactive),39.2% (inactive),15.7% (inactive),32.5% (inactive),38.5% (inactive),41.7% (inactive),29.5% (inactive),29.3% (inactive)
CCCCC/C=C/CCC(=O)N[C@H]1[C@H](Oc2c3cc4cc2Oc2ccc(cc2Cl)[C@@H](O[C@@H]2O[C@H](CO)[C@@H](O)[C@H](O)[C@H]2NC(C)=O)[C@@H]2NC(=O)[C@H](NC(=O)[C@@H]4NC(=O)[C@H]4NC(=O)[C@@H](Cc5ccc(c(Cl)c5)O3)NC(=O)[C@@H](N)c3ccc(O)c(c3)Oc3cc(O)cc4c3)c3ccc(O)c(c3)-c3c(O[C@H]4O[C@H](CO)[C@@H](O)[C@H](O)[C@@H]4O)cc(O)cc3[C@H](C(=O)O)NC2=O)O[C@H](CO)[C@H](O)[C@@H]1O,93.4% (inactive),108% (inactive),113% (inactive),107% (inactive),96.4% (inactive),103% (inactive),99.8% (inactive),101% (inactive),103% (inactive)
